Screens: PubChem, Broad Institute
This is one part of a sample in which hits are shown more often than they occur.
DUX4 inh: inhibitors of DUX4-driven ZSCAN4 reporter expression, primary screen, 293T cells, Gaussia and Italica luciferase; 293T-iDUX4 ZSCAN4-Gaussia luciferase reporter, 24 h; active compounds read low; 37,000 tested, 0.8% active; AID 1224904, 2016; activity change, negative = inhibition, % (no concentration beside the values);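 active = mean inhibition of at least 10% in the main channel, exceeding the control channel by a set limit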;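 note: 0% = median of neutral control wells and -100% = median of positive control wells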
An asterisk follows results filed as active.

SMILES | DUX4 inh
N#Cc1ccc(-c2ccc([C@H]3[C@H](CO)N4CCCCN(C(=O)Nc5ccc(F)cc5)C[C@@H]34)cc2)cc1 | 10
COc1ccc(CNC(=O)C[C@@H]2CC[C@H](NC(=O)CN(C)C)[C@@H](CO)O2)cc1 | 3
COc1ccccc1CN1[C@@H]2CNC[C@H]1C2c1ccc(-c2ccncc2)cc1 (some centres undefined) | 14
COc1ccc(-c2ccc(C3[C@@H]4CN(C(=O)c5cnccn5)C[C@H]3N4)cc2)cc1 (some centres undefined) | -32*
O=C(C[C@@H]1CC[C@H]2[C@@H](COC[C@@H](O)CN2C(=O)c2ccncc2)O1)NCc1ccc(-c2ccccc2)cc1 | 14
CCS(=O)(=O)N1CCCCN2[C@H](C1)[C@@H](c1ccc(-c3ccccc3C)cc1)[C@@H]2CO | 9
CCCNC(=O)N1CC2(CCN(C(=O)CN(C)C)CC2)c2c(n(C)c3cc(OC)ccc23)[C@H]1CO | 23
